Of roughly 8,800 targets only a part is listed; those with a hit were picked by preference. About 0.5% of all pairs of compound and target were hits.
How the values were obtained:
Assay in all cases: log2 fold change, soluble protein after heating vs DMSO (PISA); higher = thermal stabilisation; K562 lysate, 10 uM; active = over 0.2 and 3.5 SD of the protein, either way, in both replicates (recomputed)
alvocidib = compound: CN1CC[C@H](c2c(O)cc(O)c3c(=O)cc(-c4ccccc4Cl)oc23)[C@H](O)C1 [alvocidib]
How it was run: (§1)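 Soluble protein was defined as the supernatant remaining after 21,000xg for 90 min, following pooling of heated aliquots and adjustment to 0.5% NP-40 at 4°C. Before that, crude K562 extract at 1 mg/mL protein in PBS pH 7.4 with 1 mM MgCl2 was treated with 10 μM compound for 30 min and heated for 3 min across 48°C-58°C. Quantification used TMTpro 16plex LC-MS/MS with channel sums equalised, and values are log-two fold changes in thermal stability relative to solvent controls from duplicates.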

Tubastatin A = compound: CN1CCc2c(c3ccccc3n2Cc2ccc(C(=O)NO)cc2)C1 [Tubastatin A]
How it was run: as §1

[1] = compound: CNC(=O)C1=CC=CC=C1NC2=NC(=NC=C2Cl)NC3=C(C=C(C=C3)N4CCOCC4)OC
How it was run: as §1

defactinib = compound: CNC(=O)c1ccc(Nc2ncc(C(F)(F)F)c(NCc3nccnc3N(C)S(C)(=O)=O)n2)cc1 [defactinib]
How it was run: as §1

[2] = compound: CNc1nc(-c2ccc3c(N)n[nH]c3c2)cc(N2C[C@@H](C(=O)NC3CCCCC3)CC[C@H]2C)n1
How it was run: as §1

encorafenib = compound: COC(=O)N[C@@H](C)CNc1nccc(-c2cn(C(C)C)nc2-c2cc(Cl)cc(NS(C)(=O)=O)c2F)n1 [encorafenib]
How it was run: as §1

[3] = compound: COC(=O)[C@H](CCSC)NC(=O)C1=C(C=C(C=C1)NC[C@H](CS)N)C2=CC=CC=C2
How it was run: as §1

alisertib = compound: COc1cc(Nc2ncc3c(n2)-c2ccc(Cl)cc2C(c2c(F)cccc2OC)=NC3)ccc1C(=O)O [alisertib]
How it was run: as §1

[4] = compound: COc1cc2nc(-c3cc(F)ccc3O)nc(N[C@@H]3CNC[C@H]3C(C)(C)O)c2cc1OC
How it was run: as §1

gefitinib = compound: COc1cc2ncnc(Nc3ccc(F)c(Cl)c3)c2cc1OCCCN1CCOCC1 [gefitinib]
How it was run: as §1

lapatinib = compound: CS(=O)(=O)CCNCc1ccc(-c2ccc3ncnc(Nc4ccc(OCc5cccc(F)c5)c(Cl)c4)c3c2)o1 [lapatinib]
How it was run: as §1

pictilisib = compound: CS(=O)(=O)N1CCN(Cc2cc3nc(-c4cccc5[nH]ncc45)nc(N4CCOCC4)c3s2)CC1 [pictilisib]
How it was run: as §1

crizotinib = compound: C[C@@H](Oc1cc(-c2cnn(C3CCNCC3)c2)cnc1N)c1c(Cl)ccc(F)c1Cl [crizotinib]
How it was run: as §1

[5] = compound: C[C@H](C1=CC=C(C=C1)C(=O)NC2=C3C=CNC3=NC=C2)N
How it was run: as §1

duvelisib = compound: C[C@H](Nc1ncnc2nc[nH]c12)c1cc2cccc(Cl)c2c(=O)n1-c1ccccc1 [duvelisib]
How it was run: as §1

gandotinib = compound: Cc1cc(Nc2cc(CN3CCOCC3)c3nc(C)c(Cc4ccc(Cl)cc4F)n3n2)n[nH]1 [gandotinib]
How it was run: as §1

tozasertib = compound: Cc1cc(Nc2cc(N3CCN(C)CC3)nc(Sc3ccc(NC(=O)C4CC4)cc3)n2)n[nH]1 [tozasertib]
How it was run: as §1

doramapimod = compound: Cc1ccc(-n2nc(C(C)(C)C)cc2NC(=O)Nc2ccc(OCCN3CCOCC3)c3ccccc23)cc1 [doramapimod]
How it was run: as §1

bafetinib = compound: Cc1ccc(NC(=O)c2ccc(CN3CC[C@H](N(C)C)C3)c(C(F)(F)F)c2)cc1Nc1nccc(-c2cncnc2)n1 [bafetinib]
How it was run: as §1

[6] = compound: Cc1cccc(CC(=O)N2CCc3c2ccc(-c2cn(C)c4ncnc(N)c24)c3F)n1
How it was run: as §1

Measured: log2 fold change

PIGO (UniProt Q8TEQ8)
Chain of UniProt Q8TEQ8 (Q8TEQ8 whole entry, looked up): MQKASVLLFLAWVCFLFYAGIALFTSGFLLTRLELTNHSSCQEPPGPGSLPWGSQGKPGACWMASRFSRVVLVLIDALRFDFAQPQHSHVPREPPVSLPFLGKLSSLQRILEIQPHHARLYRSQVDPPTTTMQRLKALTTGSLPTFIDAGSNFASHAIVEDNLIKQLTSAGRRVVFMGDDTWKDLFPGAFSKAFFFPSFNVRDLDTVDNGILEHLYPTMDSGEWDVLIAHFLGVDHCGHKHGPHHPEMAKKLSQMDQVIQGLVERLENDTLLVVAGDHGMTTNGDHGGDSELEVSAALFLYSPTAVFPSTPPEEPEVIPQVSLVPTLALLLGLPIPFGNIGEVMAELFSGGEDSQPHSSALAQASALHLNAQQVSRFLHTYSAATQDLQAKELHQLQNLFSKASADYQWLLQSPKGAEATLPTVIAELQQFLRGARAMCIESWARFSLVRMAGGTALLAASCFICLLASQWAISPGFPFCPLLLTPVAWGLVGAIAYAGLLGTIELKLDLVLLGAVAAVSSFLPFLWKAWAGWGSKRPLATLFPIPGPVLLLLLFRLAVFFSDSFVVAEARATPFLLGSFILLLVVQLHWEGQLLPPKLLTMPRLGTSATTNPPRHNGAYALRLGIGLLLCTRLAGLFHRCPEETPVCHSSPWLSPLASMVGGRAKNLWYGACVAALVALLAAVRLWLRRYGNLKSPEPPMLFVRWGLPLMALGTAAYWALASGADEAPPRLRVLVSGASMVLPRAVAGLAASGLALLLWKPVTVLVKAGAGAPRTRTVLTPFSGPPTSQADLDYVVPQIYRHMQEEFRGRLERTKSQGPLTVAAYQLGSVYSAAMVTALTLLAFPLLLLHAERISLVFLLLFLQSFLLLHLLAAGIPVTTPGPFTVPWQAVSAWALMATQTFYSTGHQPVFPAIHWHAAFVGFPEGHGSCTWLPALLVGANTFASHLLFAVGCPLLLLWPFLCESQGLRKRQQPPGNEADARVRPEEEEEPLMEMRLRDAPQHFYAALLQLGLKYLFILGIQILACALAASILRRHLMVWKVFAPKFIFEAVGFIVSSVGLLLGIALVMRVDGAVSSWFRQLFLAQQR
inactive: alvocidib 0.038 | Tubastatin A -0.112 | [1] -0.095 | defactinib 0.046 | [2] 0.143 | encorafenib 0.019 | [3] -0.121 | alisertib 0.061 | [4] -0.073 | gefitinib 0.013 | lapatinib 0.047 | pictilisib 0.133 | crizotinib -0.02 | [5] 0.019 | duvelisib 0.076 | gandotinib -0.193 | tozasertib 0.117 | doramapimod -0.186 | bafetinib -0.026 | [6] 0.037

PRKAR2B (UniProt P31323)
Chain of UniProt P31323 (P31323 whole entry, looked up): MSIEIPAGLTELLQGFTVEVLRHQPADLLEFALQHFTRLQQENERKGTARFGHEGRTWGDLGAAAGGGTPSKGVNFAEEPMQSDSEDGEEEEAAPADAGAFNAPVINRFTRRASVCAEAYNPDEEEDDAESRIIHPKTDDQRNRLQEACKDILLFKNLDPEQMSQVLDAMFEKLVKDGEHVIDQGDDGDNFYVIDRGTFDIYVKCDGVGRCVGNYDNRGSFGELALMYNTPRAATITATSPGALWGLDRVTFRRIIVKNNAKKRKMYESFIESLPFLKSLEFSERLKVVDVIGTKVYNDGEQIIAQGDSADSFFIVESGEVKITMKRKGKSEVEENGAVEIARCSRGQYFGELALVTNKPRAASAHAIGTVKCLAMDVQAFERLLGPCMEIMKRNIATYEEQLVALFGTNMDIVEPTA
active: gandotinib -0.31
inactive: alvocidib 0 | Tubastatin A -0.021 | [1] -0.05 | defactinib -0.117 | [2] -0.023 | encorafenib 0.04 | [3] 0.1 | alisertib -0.014 | [4] -0.032 | gefitinib -0.046 | lapatinib 0.013 | pictilisib -0.059 | crizotinib -0.007 | [5] -0.011 | duvelisib 0 | tozasertib 0.038 | doramapimod 0.017 | bafetinib -0.02 | [6] 0.001

PKN1 isoform 2 (UniProt Q16512)
Chain of UniProt Q16512 (Q16512 whole entry, looked up): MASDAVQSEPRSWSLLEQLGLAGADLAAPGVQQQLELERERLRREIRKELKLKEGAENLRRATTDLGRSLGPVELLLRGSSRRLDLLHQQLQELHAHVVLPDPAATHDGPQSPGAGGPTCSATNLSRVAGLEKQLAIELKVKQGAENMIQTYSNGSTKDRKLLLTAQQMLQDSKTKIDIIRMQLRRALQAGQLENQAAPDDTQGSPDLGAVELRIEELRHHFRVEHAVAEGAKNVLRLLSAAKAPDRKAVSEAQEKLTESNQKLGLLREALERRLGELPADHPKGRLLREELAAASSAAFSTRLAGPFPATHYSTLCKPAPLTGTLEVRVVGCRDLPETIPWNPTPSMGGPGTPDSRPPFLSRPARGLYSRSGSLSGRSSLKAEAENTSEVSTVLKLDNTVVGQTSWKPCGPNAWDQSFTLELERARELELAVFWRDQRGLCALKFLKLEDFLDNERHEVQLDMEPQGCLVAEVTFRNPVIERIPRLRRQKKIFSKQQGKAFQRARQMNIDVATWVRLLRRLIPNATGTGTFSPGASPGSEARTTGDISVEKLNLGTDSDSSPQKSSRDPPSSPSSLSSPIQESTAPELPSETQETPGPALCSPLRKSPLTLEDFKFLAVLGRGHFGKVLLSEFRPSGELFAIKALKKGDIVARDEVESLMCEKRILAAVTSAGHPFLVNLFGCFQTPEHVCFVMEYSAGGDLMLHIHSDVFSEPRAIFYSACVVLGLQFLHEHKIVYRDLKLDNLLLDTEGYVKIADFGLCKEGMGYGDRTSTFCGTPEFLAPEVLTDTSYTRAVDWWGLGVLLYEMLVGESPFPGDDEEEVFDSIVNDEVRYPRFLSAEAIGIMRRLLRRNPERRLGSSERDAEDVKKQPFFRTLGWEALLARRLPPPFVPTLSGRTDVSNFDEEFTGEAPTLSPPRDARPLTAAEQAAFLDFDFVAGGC
inactive: alvocidib -0.036 | Tubastatin A -0.056 | [1] -0.001 | defactinib -0.079 | [2] -0.003 | encorafenib 0.075 | [3] 0.116 | alisertib -0.009 | [4] -0.1 | gefitinib -0.005 | lapatinib 0.038 | pictilisib -0.005 | crizotinib -0.032 | [5] 0.095 | duvelisib -0.014 | gandotinib -0.233 | tozasertib -0.005 | doramapimod 0.108 | bafetinib -0.069 | [6] 0.04

POC5 (UniProt Q8NA72)
inactive: alvocidib -0.048 | Tubastatin A -0.046 | [1] 0.054 | defactinib 0.154 | [2] 0.06 | encorafenib 0 | [3] -0.048 | alisertib -0.018 | [4] -0.009 | gefitinib 0.042 | lapatinib -0.133 | pictilisib -0.12 | crizotinib 0.02 | [5] 0.022 | duvelisib -0.041 | gandotinib 0.107 | tozasertib -0.086 | doramapimod -0.023 | bafetinib 0.051 | [6] 0.031

PPIE (UniProt Q9UNP9)
Chain of UniProt Q9UNP9 (Q9UNP9 whole entry, looked up): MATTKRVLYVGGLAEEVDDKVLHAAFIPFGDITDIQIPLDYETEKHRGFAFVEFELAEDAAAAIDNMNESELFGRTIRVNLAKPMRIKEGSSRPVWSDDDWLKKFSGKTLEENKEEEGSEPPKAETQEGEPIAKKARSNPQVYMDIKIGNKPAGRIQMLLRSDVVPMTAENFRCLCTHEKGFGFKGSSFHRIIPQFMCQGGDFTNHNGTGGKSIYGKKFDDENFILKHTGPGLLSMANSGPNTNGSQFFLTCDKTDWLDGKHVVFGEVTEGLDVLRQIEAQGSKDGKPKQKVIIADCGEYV
inactive: alvocidib -0.131 | Tubastatin A 0.025 | [1] -0.047 | defactinib -0.018 | [2] 0.023 | encorafenib -0.025 | [3] -0.041 | alisertib -0.036 | [4] 0.005 | gefitinib 0.034 | lapatinib 0.03 | pictilisib 0 | crizotinib -0.02 | [5] -0.234 | duvelisib 0.006 | gandotinib 0.144 | tozasertib 0.014 | doramapimod 0.062 | bafetinib 0.009 | [6] 0.102

PFN1 (UniProt P07737)
inactive: alvocidib -0.002 | Tubastatin A -0.01 | [1] -0.007 | defactinib 0.006 | [2] -0.024 | encorafenib -0.005 | [3] -0.097 | alisertib 0.004 | [4] -0.013 | gefitinib 0.004 | lapatinib 0.01 | pictilisib -0.003 | crizotinib 0.016 | [5] -0.006 | duvelisib 0.009 | gandotinib 0.007 | tozasertib -0.004 | doramapimod 0.007 | bafetinib 0 | [6] 0.007

PLEKHO2 (UniProt Q8TD55)
Chain of UniProt Q8TD55 (Q8TD55 whole entry, looked up): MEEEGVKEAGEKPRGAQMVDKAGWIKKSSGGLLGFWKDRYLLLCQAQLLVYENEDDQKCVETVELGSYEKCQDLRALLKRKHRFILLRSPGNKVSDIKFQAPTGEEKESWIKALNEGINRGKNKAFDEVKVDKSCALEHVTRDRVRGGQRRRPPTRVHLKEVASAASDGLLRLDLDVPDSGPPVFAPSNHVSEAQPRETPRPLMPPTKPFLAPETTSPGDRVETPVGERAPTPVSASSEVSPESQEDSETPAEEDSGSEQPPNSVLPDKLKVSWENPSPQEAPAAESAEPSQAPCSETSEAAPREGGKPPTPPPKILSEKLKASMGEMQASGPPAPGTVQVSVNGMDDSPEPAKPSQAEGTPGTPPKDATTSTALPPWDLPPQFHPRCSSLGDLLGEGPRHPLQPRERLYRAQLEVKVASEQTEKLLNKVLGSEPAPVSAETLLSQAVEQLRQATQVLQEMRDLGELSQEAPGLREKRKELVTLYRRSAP
inactive: alvocidib -0.067 | Tubastatin A -0.228 | [1] 0.281 | defactinib -0.001 | [2] -0.106 | encorafenib 0.007 | [3] 0.054 | alisertib -0.004 | [4] 0 | gefitinib 0.043 | lapatinib 0.045 | pictilisib 0.184 | crizotinib 0.057 | [5] 0.039 | duvelisib 0.062 | gandotinib -0.018 | tozasertib -0.137 | doramapimod 0.005 | bafetinib -0.193 | [6] 0.07

PIP4K2A (UniProt P48426)
inactive: Tubastatin A -0.048 | [1] 0.006 | defactinib 0.065 | [2] -0.035 | encorafenib 0.141 | [3] -0.071 | alisertib 0.01 | [4] 0.005 | gefitinib 0.037 | lapatinib -0.04 | pictilisib 0.032 | crizotinib 0.019 | [5] -0.089 | duvelisib 0.05 | gandotinib 0.109 | tozasertib 0.014 | doramapimod -0.035 | [6] 0.005
active: alvocidib 0.279 | bafetinib 0.301

PRAME (UniProt P78395)
inactive: alvocidib 0.034 | Tubastatin A -0.111 | [1] 0.024 | defactinib 0.006 | [2] -0.006 | encorafenib -0.001 | [3] 0.13 | alisertib 0.014 | [4] 0.009 | gefitinib -0.007 | lapatinib -0.012 | pictilisib -0.008 | crizotinib -0.08 | [5] -0.015 | duvelisib 0.005 | gandotinib -0.037 | tozasertib -0.013 | doramapimod 0.007 | bafetinib -0.062 | [6] 0.056

PTPN23 (UniProt Q9H3S7)
inactive: alvocidib -0.004 | Tubastatin A -0.035 | [1] -0.03 | defactinib -0.018 | [2] 0.016 | encorafenib 0.031 | [3] -0.018 | alisertib 0.012 | [4] -0.017 | gefitinib 0.005 | lapatinib 0.003 | pictilisib -0.028 | crizotinib -0.014 | [5] 0.005 | duvelisib -0.023 | gandotinib -0.031 | tozasertib 0.013 | doramapimod 0.016 | bafetinib -0.032 | [6] 0.023

PDIA4 (UniProt P13667)
Chain of UniProt P13667 (P13667 whole entry, looked up): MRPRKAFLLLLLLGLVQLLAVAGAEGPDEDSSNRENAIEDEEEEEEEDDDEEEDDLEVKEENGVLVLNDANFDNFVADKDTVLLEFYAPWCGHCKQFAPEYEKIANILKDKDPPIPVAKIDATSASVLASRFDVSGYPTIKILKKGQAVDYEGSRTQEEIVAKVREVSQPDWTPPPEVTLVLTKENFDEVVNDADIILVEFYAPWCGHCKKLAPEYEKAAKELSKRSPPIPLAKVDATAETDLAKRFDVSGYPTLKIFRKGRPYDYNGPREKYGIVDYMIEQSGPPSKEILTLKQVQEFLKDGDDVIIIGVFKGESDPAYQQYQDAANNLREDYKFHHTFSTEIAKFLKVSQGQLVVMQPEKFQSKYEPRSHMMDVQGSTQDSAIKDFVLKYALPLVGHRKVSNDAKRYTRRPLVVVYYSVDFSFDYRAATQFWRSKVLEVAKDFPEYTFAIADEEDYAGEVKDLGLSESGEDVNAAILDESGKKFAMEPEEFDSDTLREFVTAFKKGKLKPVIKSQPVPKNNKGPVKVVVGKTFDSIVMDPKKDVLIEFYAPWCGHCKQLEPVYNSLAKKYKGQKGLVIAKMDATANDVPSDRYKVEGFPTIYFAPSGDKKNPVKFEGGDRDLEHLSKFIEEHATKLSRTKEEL
inactive: alvocidib 0.025 | Tubastatin A 0.05 | [1] -0.008 | defactinib -0.042 | [2] -0.012 | encorafenib -0.011 | [3] -0.027 | alisertib -0.007 | [4] -0.001 | gefitinib -0.011 | lapatinib -0.018 | pictilisib 0.006 | crizotinib 0.09 | [5] 0.029 | duvelisib -0.011 | gandotinib -0.026 | tozasertib 0 | doramapimod -0.057 | bafetinib 0.014 | [6] -0.045

POLR3E (UniProt Q9NVU0)
inactive: alvocidib 0.011 | Tubastatin A -0.08 | [1] 0.009 | defactinib 0.02 | [2] 0.009 | encorafenib 0.004 | [3] 0.104 | alisertib 0.024 | [4] -0.003 | gefitinib 0.009 | lapatinib -0.014 | pictilisib -0.001 | crizotinib 0.003 | [5] -0.001 | duvelisib 0.01 | gandotinib -0.028 | tozasertib -0.011 | doramapimod -0.001 | bafetinib -0.018 | [6] 0.013

PUS3 (UniProt Q9BZE2)
Chain of UniProt Q9BZE2 (Q9BZE2 whole entry, looked up): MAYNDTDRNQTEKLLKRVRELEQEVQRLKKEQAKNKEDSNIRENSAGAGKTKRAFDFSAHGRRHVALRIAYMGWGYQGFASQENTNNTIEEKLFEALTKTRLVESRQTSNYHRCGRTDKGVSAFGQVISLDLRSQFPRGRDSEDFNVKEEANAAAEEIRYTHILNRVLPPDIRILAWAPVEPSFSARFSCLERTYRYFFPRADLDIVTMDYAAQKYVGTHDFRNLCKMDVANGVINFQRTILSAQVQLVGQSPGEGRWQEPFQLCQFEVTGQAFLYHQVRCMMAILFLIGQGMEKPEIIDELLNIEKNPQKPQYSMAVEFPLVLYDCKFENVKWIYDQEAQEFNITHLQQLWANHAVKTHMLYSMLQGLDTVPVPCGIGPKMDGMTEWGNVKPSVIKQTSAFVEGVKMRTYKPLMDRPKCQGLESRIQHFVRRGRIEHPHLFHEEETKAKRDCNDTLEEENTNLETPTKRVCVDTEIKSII
inactive: alvocidib 0.094 | Tubastatin A -0.181 | [1] 0.035 | defactinib -0.089 | [2] -0.117 | encorafenib 0.06 | [3] 0.04 | alisertib 0.01 | [4] -0.021 | gefitinib 0.041 | lapatinib 0.008 | pictilisib -0.085 | crizotinib 0.013 | [5] 0.148 | duvelisib -0.03 | gandotinib -0.234 | tozasertib 0.019 | doramapimod -0.087 | bafetinib -0.005 | [6] -0.185

PIR (UniProt O00625)
Chain of UniProt O00625 (O00625 whole entry, looked up): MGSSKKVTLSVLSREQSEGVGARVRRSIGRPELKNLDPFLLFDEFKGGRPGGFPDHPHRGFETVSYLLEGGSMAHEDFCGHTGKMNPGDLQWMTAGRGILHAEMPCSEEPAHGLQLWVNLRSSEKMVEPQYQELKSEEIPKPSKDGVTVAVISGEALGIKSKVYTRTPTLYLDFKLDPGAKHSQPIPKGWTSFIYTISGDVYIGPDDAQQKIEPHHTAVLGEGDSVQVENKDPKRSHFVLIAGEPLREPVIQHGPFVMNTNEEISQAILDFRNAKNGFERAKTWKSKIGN
inactive: alvocidib 0.006 | Tubastatin A 0.019 | [1] -0.011 | defactinib -0.032 | [2] 0.012 | encorafenib 0.003 | [3] -0.07 | alisertib 0.016 | [4] -0.008 | gefitinib -0.012 | lapatinib 0.017 | pictilisib -0.05 | crizotinib 0.019 | [5] 0.099 | duvelisib -0.035 | gandotinib -0.058 | tozasertib -0.008 | doramapimod -0.021 | bafetinib 0.008 | [6] -0.006

PSMB9 (UniProt P28065)
Chain of UniProt P28065 (P28065 whole entry, looked up): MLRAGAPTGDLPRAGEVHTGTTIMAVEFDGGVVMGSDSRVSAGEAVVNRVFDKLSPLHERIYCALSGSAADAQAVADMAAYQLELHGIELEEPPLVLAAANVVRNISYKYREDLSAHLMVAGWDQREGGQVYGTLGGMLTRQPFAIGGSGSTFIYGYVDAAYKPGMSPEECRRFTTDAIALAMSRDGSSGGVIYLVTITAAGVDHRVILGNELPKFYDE
inactive: alvocidib -0.052 | Tubastatin A 0.076 | [1] 0.006 | defactinib 0.034 | [2] 0.31 | encorafenib -0.076 | [3] 0.027 | alisertib -0.04 | [4] 0.139 | gefitinib -0.016 | lapatinib -0.093 | pictilisib 0.028 | crizotinib -0.098 | [5] -0.033 | duvelisib 0.01 | gandotinib 0.013 | tozasertib -0.087 | doramapimod -0.033 | bafetinib -0.25 | [6] 0.022

PWP1 (UniProt Q13610)
inactive: alvocidib 0.063 | Tubastatin A -0.017 | [1] -0.012 | defactinib 0.002 | [2] -0.046 | encorafenib 0.046 | [3] -0.013 | alisertib -0.014 | [4] 0.008 | gefitinib -0.017 | lapatinib 0.041 | pictilisib -0.001 | crizotinib 0.003 | duvelisib 0.055 | gandotinib -0.052 | tozasertib 0 | doramapimod -0.125 | bafetinib 0.032 | [6] -0.084
active: [5] 0.488

From the supplement of paper PMC10849652
